We go through three compounds from PubChem BioAssay (NCATS).

SMILES strings stand for the structures. Results filed as inconclusive are left out. Active and inactive are the calls of the source. Unless noted, calls follow the shape of the dose curve; as a rule, active = well fitted curve in the direction sought with a large enough effect; inconclusive = small, poorly fitted or top-dose-only effect, or another doubt; inactive = no such curve, though single readings can be large; an effect the other way counts as inactive or inconclusive. A value given as a limit tells only on which side of the number the result lay.

For assay [1], the target named is Lysosomal acid glucosylceramidase (Homo sapiens) (UniProt P04062). Briefly: Glucocerebrosidase-p2 (AID 348; in the data active = potency below about 10 µM; also: potency is read from the fitted curve at half-maximal effect). Conditions: purified GBA, blue fluorogenic substrate, 40 min. The gist of the method: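 Compounds titrated from 0.6 nM upwards against 0.2 nM enzyme in pH 5.9 citric acid/KH2PO4, taurocholate, tween-20; blue fluorogenic substrate 80 uM, 40 min room temperature, stopped and read Ex 365/Em 440 for AC50.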
Lysosomal acid glucosylceramidase (Homo sapiens), sequence (P04062 whole entry, looked up): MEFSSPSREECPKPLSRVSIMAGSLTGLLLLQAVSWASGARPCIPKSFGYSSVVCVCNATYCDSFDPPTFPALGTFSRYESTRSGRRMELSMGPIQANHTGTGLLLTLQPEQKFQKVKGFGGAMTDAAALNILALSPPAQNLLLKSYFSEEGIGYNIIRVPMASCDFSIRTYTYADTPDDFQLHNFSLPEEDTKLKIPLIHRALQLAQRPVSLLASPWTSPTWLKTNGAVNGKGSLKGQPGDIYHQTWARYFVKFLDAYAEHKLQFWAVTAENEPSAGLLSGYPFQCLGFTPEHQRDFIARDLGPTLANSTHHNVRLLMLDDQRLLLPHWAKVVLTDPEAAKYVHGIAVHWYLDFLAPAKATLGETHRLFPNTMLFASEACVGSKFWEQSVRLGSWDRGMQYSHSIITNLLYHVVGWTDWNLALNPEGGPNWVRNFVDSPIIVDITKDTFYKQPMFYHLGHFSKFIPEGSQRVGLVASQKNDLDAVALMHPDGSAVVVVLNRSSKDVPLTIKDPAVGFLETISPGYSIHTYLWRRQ

Assay [2] concerns the target Cytochrome P450 1A2 (Homo sapiens) (UniProt P05177). Briefly: p450-cyp1a2 (AID 410; calls by dose curve; also: potency is read from the fitted curve at half-maximal effect;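 as to activity change, negative = inhibition: -100% = full effect of reference inhibitor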). Conditions: recombinant CYP1A2, luciferin-ME demethylation, luminescence; series mostly up to 57 µM. A digest of the protocol: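 Luminescent readout of luciferin formed from Luciferin-ME by human CYP1A2; data normalized against complete inhibition by 57 uM furafylline. Enzyme 20nM, substrate 100uM at Km, 100mM KPO4 buffer, 60 min reaction at room temperature.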

The target of assay [3] is Glucocorticoid receptor (Homo sapiens) (UniProt P04150). In words: GR-GFP Redistribution (AID 450;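 active = compounds whose dose series gives a full or clear partial fitted curve of increased nuclear translocation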; also: potency is read from the fitted curve at half-maximal effect). Conditions: U2OS GR-GFP nuclear translocation, laser cytometry, 2 h.
Glucocorticoid receptor (Homo sapiens), sequence (P04150 whole entry, looked up): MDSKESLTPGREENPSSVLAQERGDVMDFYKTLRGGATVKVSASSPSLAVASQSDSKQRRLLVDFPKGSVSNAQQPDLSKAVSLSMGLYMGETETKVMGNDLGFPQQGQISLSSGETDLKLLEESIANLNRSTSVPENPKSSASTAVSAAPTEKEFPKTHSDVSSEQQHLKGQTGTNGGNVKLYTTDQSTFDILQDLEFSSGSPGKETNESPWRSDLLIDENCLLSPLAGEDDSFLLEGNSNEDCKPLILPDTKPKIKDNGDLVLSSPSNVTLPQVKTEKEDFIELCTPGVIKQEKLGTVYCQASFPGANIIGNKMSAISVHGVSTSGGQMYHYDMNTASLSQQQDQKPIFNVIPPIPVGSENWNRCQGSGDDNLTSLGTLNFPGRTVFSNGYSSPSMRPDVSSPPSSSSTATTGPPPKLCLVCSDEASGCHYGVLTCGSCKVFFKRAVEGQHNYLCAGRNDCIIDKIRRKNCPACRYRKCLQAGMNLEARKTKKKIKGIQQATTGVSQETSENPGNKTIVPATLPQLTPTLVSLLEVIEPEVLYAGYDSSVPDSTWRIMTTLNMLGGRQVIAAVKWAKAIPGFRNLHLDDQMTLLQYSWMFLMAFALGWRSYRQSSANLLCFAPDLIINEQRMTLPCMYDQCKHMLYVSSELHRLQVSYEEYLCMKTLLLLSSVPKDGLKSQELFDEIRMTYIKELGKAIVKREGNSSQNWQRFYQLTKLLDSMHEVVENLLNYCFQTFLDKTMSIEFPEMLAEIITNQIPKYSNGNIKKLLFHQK
Assay [4] has the same target. Briefly: GR-EFC Redistribution (AID 451; calls by dose curve; also: potency is read from the fitted curve at half-maximal effect). Conditions: CHO-K1 GR-EFC translocation, beta-gal luminescence, 2 h. A digest of the protocol:
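CHO-K1 cells expressing nuclear EA and GR-ED fragments of b-gal; compounds titrated up to 46 uM final, 2 h at 37 C. GR nuclear translocation read as complemented b-gal luminescence after 1 h RT detection.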

In assay [5] the target is Cytochrome P450 3A4 (Homo sapiens) (UniProt P08684). In words: qHTS Assay for Inhibitors and Substrates of Cytochrome P450 3A4 (AID 884). Also: % is scaled to controls: 0 for no effect and ±100 for the full control effect; nearly all actives have a fitted effect of over 50% in size. Conditions: recombinant CYP3A4, Luciferin-PPXE luminescence; series mostly up to 57.1 µM. The gist of the method:
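20 nM human CYP3A4 with 25 uM Luciferin-PPXE (at KM) in 200 mM KPO4, preincubated 10 min with compound; NADPH regeneration started a 60 min RT reaction. Luciferin detected by luminescence, normalized to 57 uM ketoconazole as full inhibition.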
For orientation: In qHTS, concentration-response curves come from the screen itself.

Assay [6] in a line: qHTS Assay for Identification of Small Molecule Agonists for Hypoxia Response Element Signaling Pathway (AID 914; active = well fitted activation curve with a large enough effect in the signal ratio, with a control signal flat, not every such curve was filed as active; the % refers to the signal ratio; also: potency is read from the fitted curve at half-maximal effect). To be noted: ME-180 (cervical carcinoma) HRE-bla reporter, beta-lactamase ratio, CoCl2, 17 h; activation: stronger effect = higher value. The gist of the method: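 Reporter activity (beta-lactamase, CCF4 460nm/530nm ratio) in HRE-bla ME-180 cells is recorded after 17 h compound exposure with EC50 CoCl2 at 37 degrees Celsius. AC50 values come from titration data.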

Assay [7] can be described thus: qHTS Assay for Lipid Storage Modulators (AID 1519; calls by dose curve; as to activity change, negative = inhibition: % is scaled to controls: 0 for no effect and ±100 for the full control effect). To be noted: Drosophila S3 cells, BODIPY lipid droplet/cell ratio, laser cytometry, cells loaded with oleic acid; for activity change, negative = inhibition: at 57.5 µM (top of the series). The gist of the method: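 Cells seeded at 5,000 per well were treated with compounds over a concentration series and loaded with oleic acid (400 uM, as added). Lipid droplet fluorescence (488 nm excitation, 500-530 nm channel) was read by laser-scanning cytometry and normalized to 20 uM Triacsin C.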

The target in assay [8] is Dual specificity protein kinase CLK4 (Homo sapiens) (UniProt Q9HAZ1). In words: qHTS Assay for Inhibitors of CDC-like Kinase 4 (Kinase-Glo Assay) (AID 1770). Also: % is scaled to controls: 0 for no effect and ±100 for the full control effect; nearly all actives have a fitted effect of over 65% in size. Conditions: recombinant Clk4, Kinase-Glo ATP depletion luminescence; series mostly up to 66.7 µM. A digest of the protocol:
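Substrate mix (RS peptide 100 uM, ATP 1 uM) dispensed, compound pinned in, then Clk4 added to 25 nM final. Incubated 4.5 h at RT; Kinase-Glo reagent added, luminescence read after 5 min.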

Assay [9] has the same target. Briefly: qHTS Assay for Inhibitors of CDC-like Kinase 4 (ADP-Glo Assay) (AID 1771). Also: % is scaled to controls: 0 for no effect and ±100 for the full control effect; nearly all actives have a fitted effect of over 70% in size. Conditions: recombinant CLK4, ADP-Glo luminescence; series mostly up to 80 µM. The gist of the method: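 Luminescence from ADP-Glo reports ADP produced by 25 nM Clk4 acting on 100 uM RS repeat peptide with 1 uM ATP over 1 hr at room temperature; residual ATP is depleted before ADP is converted to ATP for detection.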

The target is the same in assay [10]. Briefly: qHTS Assay for Inhibitors of CDC-like Kinase 4 (ADP-FP Assay) (AID 1795). Also: % is scaled to controls: 0 for no effect and ±100 for the full control effect; nearly all actives have a fitted effect of over 60% in size. Conditions: Transcreener ADP fluorescence polarization; series mostly up to 50 µM. A digest of the protocol:
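Clk4 6.25 nM; RS peptide 100 uM; ATP 1 uM; 25 mM Tris pH 7.5, 10 mM MgCl2; 1 h reaction. ADP detected via antibody/orange tracer FP displacement; TG003 positive control.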

Assay [11] has as its target Ubiquitin carboxyl-terminal hydrolase 1 (Homo sapiens) (UniProt O94782). Briefly: Inhibitors of USP1/UAF1: Pilot qHTS (AID 504865).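 Also: rhodamine fluorescence freed from ubiquitin-rhodamine substrate followed over time; top concentration of the series differs between compounds; % is scaled to controls: 0 for no effect and ±100 for the full control effect; nearly all actives have a fitted effect of over 35% in size.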 To be noted: purified USP1/UAF1, Ub-rhodamine cleavage fluorescence; series mostly up to 54.9 µM. A digest of the protocol: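 In 50mM HEPES pH 7.8 containing 0.5mM EDTA, 1mM TCEP, 0.1 mg/ml BSA and 0.01% Tween-20, 1nM USP1/UAF1 is exposed to compound for 15 min, then Ub-Rho (150nM final) is added and fluorescence is read over time.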

Assay [12] in a line: Primary qHTS for small molecule stabilizers of the endoplasmic reticulum resident proteome: Secreted ER Calcium Modulated Protein (SERCaMP) assay (AID 1508630). Also: % is scaled to controls: 0 for no effect and ±100 for the full control effect. To be noted: SH-SY5Y GLuc-SERCaMP (Gaussia luciferase released on ER calcium loss) secretion, thapsigargin, luminescence; series mostly up to 38.4 µM. A digest of the protocol:
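GLuc-SERCaMP-expressing SH-SY5Y cells, pretreated 16 h with compound, are challenged with thapsigargin to empty ER calcium stores; after 4 h, coelenterazine is added directly to the medium and luminescence is imaged.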

The nature of assay [13]: NFAT Signaling Pathway (AID 444; active = well fitted curve in either direction with a large enough effect, not every such curve was filed as active;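 also: carbachol stimulus at about its EC50 of 1 µM final; % is scaled to controls: 0 for no effect and ±100 for the full control effect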). Conditions: Jurkat NFAT-bla M1, carbachol, beta-lactamase ratio, 5 h; at 7.69 µM (top of the series) unless noted. The gist of the method:
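Jurkat cells with NFAT-driven β-lactamase reporter and co-expressed M1 receptor, stimulated with carbachol (final 1 uM, ~EC50), compound titration, 5 h at 37 °C. CCF4 loaded 1 h at RT; 460/530 nm ratio gave %activity and AC50.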

Assay [14] has as its target Mitogen-activated protein kinase 10 (Mus musculus) (UniProt Q61831). Briefly: JNK3 AlphaScreen Assay (AID 530; active = well fitted curve in either direction with a large enough effect, not every such curve was filed as active;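 also: kinase came from lysate of stimulated human HepG2 cells; signal reports phosphorylation of biotinylated GST-cJun 1-79 at Ser73 with 10 µM ATP; % is scaled to controls: 0 for no effect and ±100 for the full control effect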). Conditions: JNK3 lysate, c-Jun phosphorylation; series mostly up to 57.1 µM. A digest of the protocol: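 Pre-activated (IL-1β/TNFα) JNK3 in HepG2 lysates phosphorylates biotin-GST-cJun(1-79), 10 uM ATP; anti-phospho-cJun(Ser73) AlphaScreen read at room temperature, pH 7.6 Tris buffer. Compounds pre-incubated 15 min as titrations.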
For orientation: Alpha assays give light when donor and acceptor beads are brought close together.

Assay [15] concerns the target Cytochrome P450 3A4 (Homo sapiens) (UniProt P08684). Briefly: qHTS Assay for Activators of Cytochrome P450 3A4 (AID 885). Also: nearly all actives have a fitted effect of over 65% in size. Conditions: recombinant CYP3A4, Luciferin-PPXE luminescence, 60 min; series mostly up to 57.1 µM. A digest of the protocol: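 Human CYP3A4 (20 nM) with Luciferin-PPXE at 25 uM (its KM) in 200 mM KPO4; 10 min compound preincubation, then NADPH regeneration and 60 min reaction at RT. Luciferin read by luminescence; normalized to 57 uM ketoconazole full inhibition.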

The target of assay [16] is 3',5'-cyclic-AMP phosphodiesterase 4B (Homo sapiens) (UniProt Q07343). In words: qHTS Assay for Inhibitors of PDE-IV (AID 607; active = well fitted activation curve with a large enough effect in the main read-out, with a control signal flat, not every such curve was filed as active; also: % of control where 0% means no effect). Conditions: HEK293 ACTOne CNG channel cells, membrane potential fluorescence; series mostly up to 22.9 µM. A digest of the protocol:
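HEK293 ACTOne cells with CNG channel (1000/well), endogenous PDE4; membrane potential dye, compounds up to 22.9 uM final. Fluorescence Ex 535/Em 590; RO 20-1724 (100 uM final) as reference.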

The mark [17] stands for this setting: measured here: cell count channel max response.
Where [18] appears, read: measured here: lipid channel max response.

Ubiquitin carboxyl-terminal hydrolase 1 (Homo sapiens), sequence (O94782 whole entry, looked up): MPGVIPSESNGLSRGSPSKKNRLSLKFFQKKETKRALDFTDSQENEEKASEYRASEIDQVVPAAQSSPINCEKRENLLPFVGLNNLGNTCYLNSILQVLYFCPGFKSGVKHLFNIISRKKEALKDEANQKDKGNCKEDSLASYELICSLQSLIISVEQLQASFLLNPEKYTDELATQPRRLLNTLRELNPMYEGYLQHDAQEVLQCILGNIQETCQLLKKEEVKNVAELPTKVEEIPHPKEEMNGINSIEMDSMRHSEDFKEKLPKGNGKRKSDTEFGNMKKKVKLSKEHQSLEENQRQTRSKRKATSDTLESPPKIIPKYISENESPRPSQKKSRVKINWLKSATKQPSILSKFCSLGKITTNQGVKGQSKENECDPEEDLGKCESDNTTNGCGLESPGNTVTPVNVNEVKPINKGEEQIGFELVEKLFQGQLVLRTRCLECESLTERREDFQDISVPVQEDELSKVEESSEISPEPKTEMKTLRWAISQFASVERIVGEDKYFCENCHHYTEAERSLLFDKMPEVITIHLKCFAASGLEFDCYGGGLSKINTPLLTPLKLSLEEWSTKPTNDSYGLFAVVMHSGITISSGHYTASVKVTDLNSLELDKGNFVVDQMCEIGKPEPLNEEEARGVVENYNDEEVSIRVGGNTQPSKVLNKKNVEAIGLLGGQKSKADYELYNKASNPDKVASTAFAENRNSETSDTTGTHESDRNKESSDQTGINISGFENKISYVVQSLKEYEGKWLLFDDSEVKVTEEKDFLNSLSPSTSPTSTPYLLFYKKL
Cytochrome P450 3A4 (Homo sapiens), sequence (P08684 whole entry, looked up): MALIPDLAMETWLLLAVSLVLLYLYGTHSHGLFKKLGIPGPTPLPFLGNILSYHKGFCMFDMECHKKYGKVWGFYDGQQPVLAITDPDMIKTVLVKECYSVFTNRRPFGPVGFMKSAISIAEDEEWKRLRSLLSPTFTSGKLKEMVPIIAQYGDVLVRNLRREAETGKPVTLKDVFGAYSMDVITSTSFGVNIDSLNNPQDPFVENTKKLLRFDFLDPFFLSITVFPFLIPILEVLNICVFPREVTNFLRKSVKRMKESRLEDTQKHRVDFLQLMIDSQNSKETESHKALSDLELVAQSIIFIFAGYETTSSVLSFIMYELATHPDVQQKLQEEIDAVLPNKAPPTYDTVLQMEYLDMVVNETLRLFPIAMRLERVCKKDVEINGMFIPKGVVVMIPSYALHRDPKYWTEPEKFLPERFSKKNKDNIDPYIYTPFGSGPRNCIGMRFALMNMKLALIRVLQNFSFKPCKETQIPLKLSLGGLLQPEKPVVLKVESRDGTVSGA
Cytochrome P450 1A2 (Homo sapiens), sequence (P05177 whole entry, looked up): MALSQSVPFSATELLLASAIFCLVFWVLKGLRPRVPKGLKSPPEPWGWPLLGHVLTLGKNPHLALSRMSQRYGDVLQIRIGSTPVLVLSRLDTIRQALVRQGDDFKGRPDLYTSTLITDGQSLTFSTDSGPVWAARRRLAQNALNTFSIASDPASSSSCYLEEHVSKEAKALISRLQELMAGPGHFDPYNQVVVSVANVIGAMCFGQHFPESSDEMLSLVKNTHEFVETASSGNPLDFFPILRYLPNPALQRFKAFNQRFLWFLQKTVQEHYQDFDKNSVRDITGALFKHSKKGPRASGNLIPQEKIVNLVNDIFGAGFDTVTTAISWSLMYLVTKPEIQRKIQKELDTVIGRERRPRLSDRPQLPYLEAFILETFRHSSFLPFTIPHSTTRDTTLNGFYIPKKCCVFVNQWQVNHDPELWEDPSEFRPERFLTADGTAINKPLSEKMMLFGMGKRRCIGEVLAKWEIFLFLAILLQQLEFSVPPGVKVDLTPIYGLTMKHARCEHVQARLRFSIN
Dual specificity protein kinase CLK4 (Homo sapiens), sequence (Q9HAZ1 whole entry, looked up): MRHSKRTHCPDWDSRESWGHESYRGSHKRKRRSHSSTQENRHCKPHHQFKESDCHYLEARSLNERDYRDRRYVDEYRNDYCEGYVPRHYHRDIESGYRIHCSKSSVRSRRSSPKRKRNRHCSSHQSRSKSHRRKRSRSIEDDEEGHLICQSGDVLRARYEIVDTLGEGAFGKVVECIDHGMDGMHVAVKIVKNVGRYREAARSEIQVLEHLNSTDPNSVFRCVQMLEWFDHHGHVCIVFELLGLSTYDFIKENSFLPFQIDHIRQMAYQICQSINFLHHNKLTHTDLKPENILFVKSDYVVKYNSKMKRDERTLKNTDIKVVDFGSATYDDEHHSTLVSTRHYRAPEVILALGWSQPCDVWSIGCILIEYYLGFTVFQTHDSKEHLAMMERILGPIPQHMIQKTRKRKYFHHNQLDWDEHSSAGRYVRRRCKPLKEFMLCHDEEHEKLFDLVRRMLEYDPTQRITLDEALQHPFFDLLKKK
3',5'-cyclic-AMP phosphodiesterase 4B (Homo sapiens), sequence (Q07343 whole entry, looked up): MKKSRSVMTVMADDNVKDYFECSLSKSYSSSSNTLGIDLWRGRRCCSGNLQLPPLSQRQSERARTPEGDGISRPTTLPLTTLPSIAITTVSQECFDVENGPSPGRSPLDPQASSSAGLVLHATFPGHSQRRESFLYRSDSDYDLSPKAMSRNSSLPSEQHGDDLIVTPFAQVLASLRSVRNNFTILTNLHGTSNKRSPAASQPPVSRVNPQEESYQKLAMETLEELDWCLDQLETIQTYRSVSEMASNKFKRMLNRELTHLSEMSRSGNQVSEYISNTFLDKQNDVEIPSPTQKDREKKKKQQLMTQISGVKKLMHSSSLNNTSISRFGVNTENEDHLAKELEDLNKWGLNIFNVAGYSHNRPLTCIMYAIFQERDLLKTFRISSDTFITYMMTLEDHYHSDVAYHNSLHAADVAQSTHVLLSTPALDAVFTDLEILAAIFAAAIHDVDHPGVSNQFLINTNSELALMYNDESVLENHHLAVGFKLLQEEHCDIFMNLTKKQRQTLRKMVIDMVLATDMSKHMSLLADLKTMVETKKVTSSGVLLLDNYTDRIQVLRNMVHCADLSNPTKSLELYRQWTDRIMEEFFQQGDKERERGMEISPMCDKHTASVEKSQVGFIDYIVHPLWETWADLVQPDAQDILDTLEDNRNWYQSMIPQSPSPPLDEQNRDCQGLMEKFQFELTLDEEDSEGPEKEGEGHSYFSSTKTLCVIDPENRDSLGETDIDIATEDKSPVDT

On to `CN1CCN(c2ncc3nc(-c4ccc(F)cc4)c(=O)n(Cc4cccs4)c3n2)CC1`, for which the Potency in assay [1] is > 11.4 µM (inactive); in assay [2], 25.1 µM (active); in assay [3], > 9.22 µM (inactive); in [4] it was > 46 µM (inactive); in assay [6], 3.16 µM (active). Further, the Potency result in assay [5], in assay [8], in assay [9], in assay [10], in assay [11] and in assay [12] was “inactive” each time. Besides, the activity change, negative = inhibition in [7] was -3.43% (inactive). The max response in assay [7] (setting [17]) came to 8.36%; in [7] (setting [18]), 0.564%.

As for `COc1ncc2nc(-c3cccs3)c(=O)n(CCc3ccccc3)c2n1`, the Potency is > 11.4 µM (inactive) in assay [1]; 1.26 µM (active) in assay [2]; > 9.22 µM (inactive) in [3]; > 46 µM (inactive) in assay [4]; 3.16 µM (active) in assay [6]. The results for the activity change, negative = inhibition in [13] and in assay [7] were 11.4% (inactive) and 2.39% (inactive), respectively. Besides, the compound was classed as inactive in assay [14]. Besides, the Potency result in assay [15], in assay [8], in [9], in [10], in assay [11] and in [12] was “inactive” each time. The max response is -3.52% in assay [7] (setting [17]) and -2.93% in [7] (setting [18]).

Take `COc1cccc(Cn2c(=O)c(-c3cccc(C#N)c3)nc3cnc(N4CCN(C)CC4)nc32)c1`: the Potency in assay [1] is > 11.4 µM (inactive); in [3] it was > 9.22 µM (inactive); in assay [4] it was > 46 µM (inactive); in assay [6] it was 3.16 µM (active). Also, the Potency entry in assay [2], in [16], in assay [15], in [8], in assay [9] and in assay [10] was “inactive” in each case. Further, the Potency result in [11] and in assay [12] was “inactive” in each case. Besides, the result in [14] was inactive. Moreover, in assay [7], the activity change, negative = inhibition was 2.54% (inactive). In addition, the max response in assay [7] (setting [17]) was 21.5%; in assay [7] (setting [18]), 24.1%.
